In PubChem BioAssay (Tox21):
Several values for one entry are separate records, joined by “and”; a condition that tells them apart may be missing. Equal values may be shown once. Inconclusive results are not listed. Where a call stands in place of a potency, no number is given. More than one record can exist for a structure, and the calls need not agree. Activity calls are given as the source filed them. The call rests on the fitted dose curve.

target: Muscarinic acetylcholine receptor M1 (Homo sapiens) (UniProt P11229); assay: Cholinergic receptor muscarinic 1 (CHRM1) small molecule antagonists, cell-based qHTS assay (AID 1963588); details: CHRM1-CHO antagonist mode, calcium flux fluorescence; series mostly up to 61.5 µM; further: nearly all actives have a fitted effect of over 40% in size
Sequence (P11229 whole entry, looked up): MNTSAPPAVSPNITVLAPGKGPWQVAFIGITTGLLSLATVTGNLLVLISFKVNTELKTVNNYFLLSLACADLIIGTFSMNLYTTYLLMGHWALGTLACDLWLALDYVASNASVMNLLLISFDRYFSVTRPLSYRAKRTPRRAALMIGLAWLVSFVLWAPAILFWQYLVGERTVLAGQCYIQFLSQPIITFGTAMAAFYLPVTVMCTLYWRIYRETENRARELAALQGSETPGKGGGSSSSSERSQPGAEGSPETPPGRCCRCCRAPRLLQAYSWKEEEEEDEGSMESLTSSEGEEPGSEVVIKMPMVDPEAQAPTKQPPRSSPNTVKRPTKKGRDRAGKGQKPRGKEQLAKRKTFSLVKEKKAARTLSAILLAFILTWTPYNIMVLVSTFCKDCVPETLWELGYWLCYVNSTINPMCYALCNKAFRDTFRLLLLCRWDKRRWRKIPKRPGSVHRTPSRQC
Source text: National Center for Advancing Translational Sciences [NCATS]
Division of Preclinical Innovation [DPI]
U.S. Environmental Protection Agency [EPA]
National Institutes of Environmental Health Sciences [NIEHS]
National Toxicology Program [NTP]
U.S. Food and Drug Administration [FDA]
The CHRM1 is a muscarinic receptor. This receptor plays a crucial role in learning and memory processes and has long been identified as a promising therapeutic target for the improvement of cognitive decline in Alzheimer's disease (AD). The CHRM1-CHO cell line stably expressing human muscarinic acetylcholine receptor M1 (CHRM1) can be used for screening agonists and antagonists of interactions between CHRM1 and its ligands. The CHRM1-CHO Calcium Flux Assay is a homogeneous fluorescence-based assay for detecting the intracellular calcium level using FDSS kinetic plate reader system.
Tox21 Assay Protocol Summary:
CHRM1-CHO cells were dispensed at 1000 cells/3uL/well in 1536-well black-clear bottom plates using a Multidrop Dispenser. After the assay plates were incubated at a 37 C/5% CO2 incubator for 18 h, 3 uL of Dye Loading Buffer was transferred to the assay plate by a Flying Reagent Dispenser. The assay plates were incubated at 37 C for 1h. For antagonist mode, 23 nL of compounds dissolved in DMSO, positive controls or DMSO only was transferred to the assay plate by a pin tool. After 5 min incubation at room temperature, 1.5 uL of acetylcholine at 50nM was added to each well. The fluorescence intensity in the plates was measured using FDSS 7000EX kinetic plate reader for 3 min at 1 sec intervals. Each test compound was measured at 15 concentrations in three independent runs.
Potency means the concentration at half of the fitted maximal effect.

Compound	Potency
Oc1ccc(Cl)cc1	inactive
CCOC(=O)CP(=O)(OCC)OCC	inactive
C[CH2][Hg][S]c1ccccc1C(=O)O	inactive
CCCCCCC#N	inactive
CCCCCCCCn1cc[n+](C)c1	9.41 µM (active) and 3.78 µM (active) and inactive
O=[N+]([O-])O	inactive
CN(N=O)c1ccccc1	inactive
CCN(CC)C(=O)/C(Cl)=C(\C)OP(=O)(OC)OC	inactive
CCCOC(=O)c1ccccc1C(=O)OCCC	inactive
BrCCBr	inactive
COc1cc(N)c(Cl)cc1C(=O)NC1CN2CCC1CC2 (stereo not given)	inactive
CCCCNC(=O)n1c(NC(=O)OC)nc2ccccc21	inactive
Cc1ccc(O)c(C)c1	inactive
N#Cc1cc(Br)c(O)c(Br)c1	inactive
Oc1ccc(Cl)cc1Cc1ccccc1	inactive
CC(=O)CC(c1ccc(Cl)cc1)c1c(O)c2ccccc2oc1=O (stereo not given)	inactive
N#Cc1cc([N+](=O)[O-])ccc1N	inactive
CC(C)C1(C)N=C(c2nc3ccccc3cc2C(=O)O)NC1=O (stereo not given)	inactive
CNC(=O)Oc1ccccc1C1OCCO1	inactive
CC1(C)C(=O)NC(=O)NC1=O	inactive

Compound	Potency
CC(Oc1ccc(Cl)cc1Cl)C(=O)O (stereo not given)	inactive
CN(C)C(=O)Nc1ccc(Cl)cc1	inactive
O=P(OCC(Br)CBr)(OCC(Br)CBr)OCC(Br)CBr (stereo not given)	inactive
CCC(C)(C#N)N=NC(C)(C#N)CC (stereo not given)	inactive
CCC(C)c1ccc(O)cc1 (stereo not given)	inactive
CCc1cc(C)cc(CC)c1-c1c(OC(=O)C(C)(C)C)n2n(c1=O)CCOCC2	inactive
C[C@]12CCC(=O)C=C1CC[C@@H]1[C@@H]2CC[C@]2(C)C(=O)CC[C@@H]12	inactive
Cl[C@H]1OCCO[C@@H]1Cl	inactive
CN1CC[C@]23c4c5ccc(O)c4O[C@H]2[C@@H](O)CC[C@H]3[C@H]1C5	inactive
Cc1ccc(OP(=O)(Oc2ccc(C)cc2)Oc2ccc(C)cc2)cc1	inactive
Clc1ccc(C2(Cn3cncn3)OCCO2)c(Cl)c1	inactive
C=C(C)[C@@H]1CC=C(C=O)CC1	inactive
CC(C)Nc1nc(Cl)nc(NC(C)C)n1	inactive
Cc1ccc(CCl)cc1	inactive
c1ccc(-c2cccc(-c3ccccc3)c2)cc1	inactive
Cc1cccc(N)c1N	inactive
O=C(O)COc1ccccc1	inactive
Nc1ccc(N=Nc2ccc(-c3ccc(N=Nc4c(S(=O)(=O)O)cc5cc(S(=O)(=O)O)c(N=Nc6ccccc6)c(O)c5c4N)cc3)cc2)c(N)c1	inactive
C=CC1(C)OC(=O)N(c2cc(Cl)cc(Cl)c2)C1=O (stereo not given)	inactive
COP(=O)(OC)C(O)C(Cl)(Cl)Cl (stereo not given)	inactive
